The supplement of paper PMC6555819

Experiments:
Experiment in all cases: PBM binding z-score (relative to random genomic background probes); higher = stronger binding; sequences stand for … in GC…GCGATTGACAGCGTAGAATGAAGG
[1] = system: FXR:RXRa (NR concentration 270 nM, RXRa partner concentration 90 nM)
How it was run: (§1)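 Custom Agilent 4×180K protein-binding microarrays carried double-stranded probes, each with a 34-nt variable region. These regions held direct-repeat seeds, single-nucleotide variants, half-site ablations and random human genomic background sequences. Ligand-free nuclear receptor dimers were incubated on the arrays for 1 h, antibodies against each partner (one per run) detected binding, and scanned fluorescence was regression-normalized. Binding z-scores take the random background probes as reference.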

[2] = system: LXRa:RXRa (NR concentration 270 nM, RXRa partner concentration 90 nM)
How it was run: as §1

[3] = system: LXRa homodimer (NR concentration 270 nM)
How it was run: as §1

[4] = system: LXRb:RXRa (NR concentration 270 nM, RXRa partner concentration 90 nM)
How it was run: as §1

[5] = system: LXRb homodimer (NR concentration 270 nM)
How it was run: as §1

[6] = system: PPARa:RXRa (NR concentration 270 nM, RXRa partner concentration 90 nM)
How it was run: as §1

[7] = system: PPARg:RXRa (NR concentration 180 nM, RXRa partner concentration 90 nM)
How it was run: as §1

[8] = system: PPARg:RXRa 270nM:90nM, anti-RXR (NR concentration 270 nM, RXRa partner concentration 90 nM)
How it was run: as §1

[9] = system: PPARg:RXRa 30nM:10nM, anti-RXR (NR concentration 30 nM, RXRa partner concentration 10 nM)
How it was run: as §1

[10] = system: PPARg:RXRa 90nM:30nM, anti-RXR (NR concentration 90 nM, RXRa partner concentration 30 nM)
How it was run: as §1

Sequence | PBM binding z-score [1] | PBM binding z-score [2] | PBM binding z-score [3] | PBM binding z-score [4] | PBM binding z-score [5] | PBM binding z-score [6] | PBM binding z-score [7] | PBM binding z-score [8] | PBM binding z-score [9] | PBM binding z-score [10]
TCATATAGGTAAACAGGGGAAAGTCCGTAAGTTA | 1.29 | 1.09 | 0.283 | 0.925 | -0.0206 | 1.61 | 1.52 | 2.89 | 3.92 | 3.45
CCTACTGGGCCAAAGGTCATTGTTTCCAATGCTC | 4.79 | 5.08 | 4.83 | 4.72 | 1.37 | 6.74 | 11.7 | 10.6 | 10.6 | 11.3
TCTATTAGATGATTAGGGCAACCGAAACAGCGGA | 0.507 | 0.432 | 0.054 | 0.49 | 0.329 | 0.871 | 0.674 | 1.88 | 3.31 | 2.68
CGTCATAGTTCAAGGTAACGTAACAGAAAGCAGC | 1.89 | 2.17 | 0.514 | 1.5 | 0.174 | 2.48 | 1.29 | 1.78 | 0.603 | 1.3
GGAACGAGGGCATTCGAGTTGATCGCATGGCGAT | 1.56 | 1.88 | -0.524 | 0.182 | -1 | 1.17 | 0.585 | 0.552 | -0.63 | 0.176
ACTATTAGTTGAGACGAGGGCAACCGCTAGGTTG | 0.861 | 0.155 | -0.0789 | 0.0826 | -0.113 | 0.374 | 0.327 | 0.207 | -0.122 | 0.0431
CAACCTAGGTCAAAGGTCAAAGTCGAGCCAACCA | 8.61 | 7.41 | 5.72 | 7.42 | 3.03 | 7.49 | 12.5 | 10.1 | 10.9 | 11.3
CTTAGCAGGCCAGGGTCACTCAAGCATTTCGCTT | 2.22 | 1.69 | -0.276 | 2.19 | -0.331 | 3.33 | 0.864 | 1.93 | -0.113 | 1.06
ATCTCTAGGTAAGACTCAGTTCCGTGAAGAACGC | 0.132 | 0.397 | 0.225 | 0.111 | 0.896 | -0.155 | -0.0539 | 0.0133 | -0.0195 | 0.0962
ACTAGCAGGCCAAGATTGGGTCACTCAAACAAAG | -0.0447 | -0.288 | -0.493 | 0.338 | -0.861 | 1.33 | 0.272 | 0.402 | -0.526 | -0.361
TTACCAAGGTGAGTTGAGGTCGTTGATCCAACTC | 1.28 | 2.03 | -0.25 | 1.39 | -0.831 | 2.06 | 0.352 | 0.682 | 0.292 | 0.637
CCTCGGAGGAGAACAGGAGGTCAGAGCTGCCAGA | 1.12 | 1.8 | 1.57 | 1.43 | -0.244 | 1.87 | 0.262 | 0.0579 | -0.552 | -0.216
CAAACTAGGTCAAGGTAAAAGTCGGTTTGTGCCA | 3.54 | 2.52 | 0.259 | 1.97 | 0.356 | 4.86 | 8.27 | 7.09 | 4.93 | 6.9
AATACAGGGTCATCGTATGCCAGAGTACGCACAG | 7.33 | 5.98 | 1.87 | 4.34 | 1.25 | 5.64 | 6.62 | 5.86 | 2.88 | 4.57
CGAACTAGGTCAGAACAGGTCAGTGAAGGATGAT | 2.92 | 2.65 | 0.47 | 1.69 | -0.091 | 3.73 | 5.27 | 4.8 | 1.67 | 4.11
TCTGCTAGGTCAGTTGGTCACCTAACGAGCTGCC | 1.06 | 0.728 | -0.345 | 0.685 | 0.632 | 1.69 | 1.03 | 2.1 | 1.38 | 1.75
ACTATTAGTTGAGACGGGGGCAACCGATAGGTTG | 1.28 | 1.35 | 0.528 | 3.71 | 7.57 | 2.52 | 1.16 | 2.35 | 1.24 | 1.87
TATACAGGGTCACAGGCCAGAGTACGAATGTCGA | 7.56 | 5.94 | 2.06 | 4.84 | 2.2 | 6.06 | 8.05 | 6.76 | 3.77 | 5.75
ACCAGCAGGCCAAGTTTGGGTCACTCAAACAAAG | 0.266 | -0.108 | -0.521 | 0.635 | -0.887 | 1.31 | -0.217 | 0.223 | -0.767 | -0.323
AGAATGAGGTTATACGTAGACCAGGGAAGAAAGT | 2.15 | 1.62 | -0.0461 | 1.41 | -0.0466 | 3.11 | 1.74 | 1.98 | 0.485 | 1.29
CAAACAAGGTCAAGGTCAAAGTCGGTTTGTGCCA |  |  | 4.84 |  | 2.25 | 6.38 | 7.93 | 7.31 | 4.7 | 6.55
CAAACTAGTTCAAGGTCAAAGTCGGTTTGTGCCA | 5.67 | 5.81 | 6.22 | 4.81 | 1.76 | 5.13 | 3.27 | 3.88 | 1.53 | 3.03
CCTTACGGGTCACTCCAGTTTATAGCATCGGAGT | 5.02 | 6.61 | 0.838 | 3.77 | -0.0101 | 4.4 | 3.25 | 3.3 | 1.11 | 2.27
